In the library only some 12% were active in any assay of this set; here they are far more common.
HP1b binding inh: inhibitors of HP1-beta chromodomain binding to methylated histone tails; AID 540317; AlphaScreen HP1-beta / biotin-H3K9me3 peptide binding; Potency, µM (doses to about 114 µM), most hits filed as inhibitors; P83916; 390,000 tested, 0.56% active; note: nearly all actives have a fitted effect of over 70% in size
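Compound inhibition of the preformed complex between 50 nM HP1-beta and 50 nM biotinylated H3K9me3 peptide was read by AlphaScreen. Buffer was PBS pH 7.4 with 0.01% Tween-20. Incubations ran 30 min at room temperature, with 10 ug/mL donor/acceptor beads.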
JMJD2A Tudor inh: blocks the human JMJD2A Tudor domain. O75164. AlphaScreen JMJD2A-Tudor / H3K4me3 peptide binding. Potency, µM (series often up to 114 µM), usual class: inhibitors. 390,000 tested, 4.4% active; note: nearly all actives have a fitted effect of over 50% in size
Target sequence (O75164 whole entry, looked up, the tested form may be a part): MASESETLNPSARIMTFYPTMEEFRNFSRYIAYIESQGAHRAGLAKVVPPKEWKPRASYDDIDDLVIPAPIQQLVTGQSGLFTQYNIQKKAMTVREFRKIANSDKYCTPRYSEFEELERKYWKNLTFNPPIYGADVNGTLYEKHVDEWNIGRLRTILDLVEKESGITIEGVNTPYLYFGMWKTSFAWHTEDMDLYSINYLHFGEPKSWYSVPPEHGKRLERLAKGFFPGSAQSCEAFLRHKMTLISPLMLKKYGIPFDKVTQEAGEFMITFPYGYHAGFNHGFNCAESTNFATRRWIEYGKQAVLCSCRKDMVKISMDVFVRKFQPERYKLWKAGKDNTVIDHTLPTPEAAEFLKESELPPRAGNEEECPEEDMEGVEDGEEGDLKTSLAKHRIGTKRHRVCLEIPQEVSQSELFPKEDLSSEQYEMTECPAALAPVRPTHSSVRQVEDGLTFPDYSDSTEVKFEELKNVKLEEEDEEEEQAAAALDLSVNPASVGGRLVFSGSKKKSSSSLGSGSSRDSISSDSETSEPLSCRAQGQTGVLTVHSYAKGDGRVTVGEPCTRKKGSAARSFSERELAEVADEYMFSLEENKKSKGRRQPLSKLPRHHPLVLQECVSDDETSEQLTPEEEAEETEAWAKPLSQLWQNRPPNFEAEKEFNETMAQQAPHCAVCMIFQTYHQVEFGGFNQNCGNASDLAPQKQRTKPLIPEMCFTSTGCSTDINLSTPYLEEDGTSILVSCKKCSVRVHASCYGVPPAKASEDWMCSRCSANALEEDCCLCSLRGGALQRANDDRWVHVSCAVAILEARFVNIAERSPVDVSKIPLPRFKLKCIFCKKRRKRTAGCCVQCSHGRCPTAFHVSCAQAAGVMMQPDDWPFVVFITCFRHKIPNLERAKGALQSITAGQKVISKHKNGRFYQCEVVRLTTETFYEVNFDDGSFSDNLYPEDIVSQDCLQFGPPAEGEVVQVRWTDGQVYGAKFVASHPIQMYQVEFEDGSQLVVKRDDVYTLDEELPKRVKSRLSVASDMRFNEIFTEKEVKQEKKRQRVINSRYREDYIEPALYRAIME
Sfp PPTase inh: blocks B. subtilis Sfp PPTase activity. Q9F4F7. Biochemical Sfp PPTase activity, qHTS. Potency, µM, most hits filed as inhibitors. 310,000 tested, 3.5% active. AID 1490;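 note: the enzyme is Sfp with the accession as filed and its product quenches rhodamine fluorescence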
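Step 1, compound plus 15 nM Sfp-PPTase, 15 min, room temperature. Step 2, add rhodamine-CoA (5 uM) and BHQ-2-YbbR (12.5 uM). Step 3, read 525/598 nm fluorescence at 0 and 30 min.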
G9a inh: blocks human histone lysine methyltransferase G9a | Potency, µM (highest dose often 102 µM), actives largely listed as inhibitors | Q96KQ7 | 350,000 tested, 8.8% active | G9a H3K9 monomethylation, AlphaScreen, 2 h; note: nearly all actives have a fitted effect of over 75% in size
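Step 1: enzyme (final 20 nM) with compound, 15 min RT. Step 2: substrate peptide 500 nM and SAM 20 uM, 2 h RT. Step 3: anti-H3K9me1 antibody and AlphaScreen beads, 10 min, then plate read.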
BAZ2B block: inhibitors of human BAZ2B bromodomain. Q9UIF8. AlphaScreen BAZ2B-H3K14Ac peptide displacement. Potency, µM (top dose mostly 114 µM), actives largely listed as inhibitors. 360,000 tested, 4.4% active; note: nearly all actives have a fitted effect of over 60% in size
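AlphaScreen displacement of biotin-H3(5-23)K14Ac peptide (50 nM final) from BAZ2B (50 nM final) in PBS pH 7.4, 0.01% Tween-20; complex preformed 30 min RT, then compounds (top 110 uM) 30 min RT, beads 20 min dark.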
L3MBTL1 inh: L3MBTL1 (human) inhibition; AlphaScreen L3MBTL1–H3K9me1 peptide binding; Potency, µM (doses to about 57.1 µM), most hits filed as inhibitors; 230,000 tested, 0.66% active; note: nearly all actives have a fitted effect of over 60% in size
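L3MBTL1 (50 nM) pre-complexed 30 min with biotinylated H3(1-15)K9me1 peptide (75 nM), then compounds added for 30 min at room temperature; AlphaScreen streptavidin donor/nickel chelate acceptor beads (10 ug/mL final) read after 30 min dark incubation.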
Each line names hits and unclear results; the compound was inactive in the other large screens; ! = a repeat was not active. Calls come from the whole dose curve; as a rule, active = well fitted curve in the direction sought with a large enough effect; inconclusive = small, poorly fitted or top-dose-only effect, or another doubt; inactive = no such curve, though single readings can be large; an effect the other way counts as inactive or inconclusive.

CSc1cnn(Cc2ccccc2)c(=O)c1SCc1ccccc1	Sfp PPTase inh 3.2µM, G9a inh 8.9µM
c1ccc(SCc2nc3ccccc3s2)nc1	Sfp PPTase inh inconclusive, G9a inh 35µM (no result: L3MBTL1 inh)
NC(=NCc1ccco1)NC(=O)c1ccccc1	BAZ2B block inconclusive (no result: G9a inh, L3MBTL1 inh)
Cc1ccc(-c2nc(C=Nc3ccccc3)c(O)o2)cc1	none (no result: L3MBTL1 inh)
Cc1nn(-c2ccccc2)c(C)c1C=O	none
CCOc1ccc(N2C(=O)C(Cl)=C(N3CCOCC3)C2=O)cc1	G9a inh 50µM
O=C(Nc1nc2ccc(F)cc2s1)c1ccccn1	BAZ2B block 40µM (no result: L3MBTL1 inh)
O=C(c1cc(COc2ccccc2)on1)N1CCCC(CN2CCOCC2)C1 (stereo unspecified)	none (no result: L3MBTL1 inh)
COc1cc(/C=C2\SC(=S)N(CCC(=O)Nc3ccc(O)cc3)C2=O)cc(OC)c1OC	JMJD2A Tudor inh 22µM (no result: L3MBTL1 inh)
COc1ccc2c(c1)CC/C(=C\c1ccc(C)o1)C2=O	HP1b binding inh inconclusive, JMJD2A Tudor inh inconclusive, Sfp PPTase inh 45µM, G9a inh 50µM, BAZ2B block 45µM (no result: L3MBTL1 inh)
Cc1ccc(-c2nc(Nc3ccc(N4CCOCC4)cc3)c3ccccc3n2)cc1	HP1b binding inh inconclusive, JMJD2A Tudor inh 40µM, BAZ2B block 32µM (no result: G9a inh)
COc1ccc(CN2CCNC(=O)C2CC(=O)NCC2CCOCC2)c(F)c1 (stereo unspecified)	G9a inh 79µM (no result: L3MBTL1 inh)
Cc1ccc(OCCNCC(O)COc2ccccc2)cc1 (stereo unspecified)	JMJD2A Tudor inh 56µM, G9a inh inconclusive, BAZ2B block 50µM (no result: L3MBTL1 inh)
CC1CCN(C(=O)CN2C(=O)NC3(CCCCCC3)C2=O)CC1	none (no result: Sfp PPTase inh)
Cc1ccc(C(=O)CSc2nc(N)cc(=O)[nH]2)cc1	none
O=C(O)c1cccc(-c2ccc3c(c2)OCO3)c1	none (no result: L3MBTL1 inh)
Cc1ccc(C(C)NC(=O)COC(=O)C2=COCCO2)cc1C (stereo unspecified)	none (no result: Sfp PPTase inh)
Cc1ccc(NN=C2c3ccccc3-c3ccccc32)cc1	HP1b binding inh inconclusive, JMJD2A Tudor inh 56.2µM, Sfp PPTase inh inconclusive, G9a inh 8.91µM, BAZ2B block inconclusive
CCCCOP(=O)(c1ccc(N(C)C)cc1)C(O)c1ccncc1 (stereo unspecified)	G9a inh inconclusive, BAZ2B block inconclusive
COc1cccc(CNS(=O)(=O)c2c(C(=O)N3CCC(C)CC3)c(C)n(C)c2C)c1	none (no result: Sfp PPTase inh, L3MBTL1 inh)
COc1cc(-c2nc3ccccc3nc2-c2ccc(O)c(OC)c2)ccc1O	none (no result: G9a inh)
COc1ccc(CCNC(=O)CSc2cn(CCNC(=O)c3ccc(OC)c(OC)c3)c3ccccc23)cc1OC	none (no result: Sfp PPTase inh, L3MBTL1 inh)
Cc1ccc(S(=O)(=O)Nc2ncccn2)cc1	none (no result: G9a inh)
O=C(CSc1nnc(COc2ccccc2)n1Cc1ccco1)c1ccc(F)cc1	JMJD2A Tudor inh 79µM, Sfp PPTase inh 56µM, G9a inh 28µM, BAZ2B block inconclusive
CCOC(=O)c1ccccc1NC(=O)CSc1ccc(-c2ccccn2)nn1	JMJD2A Tudor inh 16µM, BAZ2B block 2.8µM (no result: G9a inh, L3MBTL1 inh)
O=C/C=C/c1c(-c2ccccc2)cc2oc3ccccc3cc1-2	HP1b binding inh 6.3µM, JMJD2A Tudor inh 6.3µM, G9a inh 8.9µM, BAZ2B block 3.5µM (no result: L3MBTL1 inh)
COc1ccc(Nc2cc(C(=O)NCCCN(C)Cc3ccccc3)c3ccccc3n2)c(OC)c1	HP1b binding inh inconclusive, JMJD2A Tudor inh 32µM, G9a inh inconclusive, BAZ2B block inconclusive (no result: Sfp PPTase inh, L3MBTL1 inh)
Cn1c(SCc2ccccc2)nnc1C1CCCNC1 (stereo unspecified)	JMJD2A Tudor inh inconclusive, G9a inh inconclusive, BAZ2B block inconclusive (no result: L3MBTL1 inh)
CC(C)C[C@H](NC(=O)NCc1ccc(Cl)cc1)C(=O)O	G9a inh 35µM
CCOC(=O)C1CCN(C(=O)C2CCCN2S(=O)(=O)c2ccc(Cl)cc2)CC1 (stereo unspecified)	none (no result: G9a inh, L3MBTL1 inh)
O=[N+]([O-])c1ccc(O)c(/C=N/Nc2ccccn2)c1	JMJD2A Tudor inh inconclusive, BAZ2B block 4.5µM, L3MBTL1 inh 13µM
CC1CCN(S(=O)(=O)c2cn(CC(=O)Nc3ccc(F)cc3)c(=O)c3ccccc23)CC1	none (no result: Sfp PPTase inh, L3MBTL1 inh)
CC1CN(S(=O)(=O)c2cccc(C(=O)Nc3ccccc3N3CCCC3)c2)CC(C)O1 (stereo unspecified)	JMJD2A Tudor inh inconclusive, G9a inh 50µM (no result: Sfp PPTase inh)
O=C(Cc1ccccc1)NNC(=S)Nc1ccccc1	G9a inh inconclusive
CCN(CC)C(=O)c1sc(NC(=O)c2nc3ncccn3n2)c(C(=O)OC)c1C	G9a inh inconclusive, BAZ2B block inconclusive (no result: Sfp PPTase inh, L3MBTL1 inh)
